Screening results deposited in PubChem by National Center for Advancing Translational Sciences (NCATS).
In the library only some 1.3% were active in any assay of this set; here they are far more common.
TRPV1 potentiator: enhances activation of the human vanilloid receptor TRPV1; Q8NER1; AID 540277; actives 0.02% (n = 320,000); potentiation, % at 8.33 µM; TRPV1-expressing cells, Fluo-8 calcium influx, capsaicin EC20 potentiation; in the data active = potentiation above about 80%; inconclusive = between about 30% and that limit; also: 0% is about no effect
Target sequence (Q8NER1 whole entry, looked up): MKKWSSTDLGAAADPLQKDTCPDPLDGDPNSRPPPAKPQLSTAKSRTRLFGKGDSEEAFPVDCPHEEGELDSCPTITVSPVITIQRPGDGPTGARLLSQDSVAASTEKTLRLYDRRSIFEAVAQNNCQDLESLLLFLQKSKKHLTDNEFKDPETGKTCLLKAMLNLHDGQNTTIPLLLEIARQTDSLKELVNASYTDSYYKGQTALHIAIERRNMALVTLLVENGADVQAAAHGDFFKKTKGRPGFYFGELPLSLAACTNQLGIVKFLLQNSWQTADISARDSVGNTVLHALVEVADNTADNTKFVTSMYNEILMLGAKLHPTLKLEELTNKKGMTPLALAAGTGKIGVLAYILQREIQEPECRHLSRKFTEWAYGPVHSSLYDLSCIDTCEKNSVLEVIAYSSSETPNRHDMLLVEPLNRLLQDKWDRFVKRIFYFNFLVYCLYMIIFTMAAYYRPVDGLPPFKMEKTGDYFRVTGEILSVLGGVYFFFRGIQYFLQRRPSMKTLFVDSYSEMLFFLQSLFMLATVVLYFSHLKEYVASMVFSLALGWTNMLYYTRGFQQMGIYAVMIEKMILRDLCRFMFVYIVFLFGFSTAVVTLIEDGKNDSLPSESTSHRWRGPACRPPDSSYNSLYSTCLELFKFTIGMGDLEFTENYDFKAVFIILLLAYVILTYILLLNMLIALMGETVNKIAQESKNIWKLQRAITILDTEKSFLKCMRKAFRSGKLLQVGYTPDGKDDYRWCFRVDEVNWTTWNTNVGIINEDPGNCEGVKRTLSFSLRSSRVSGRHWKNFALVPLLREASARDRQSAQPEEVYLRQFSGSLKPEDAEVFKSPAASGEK
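Cells expressing TRPV1 were dye-loaded with Fluo-8 and read kinetically: 10 s baseline, 3 min after compound (agonist portion), then 2 min after EC20 capsaicin (allosteric enhancer portion). Calcium-bound dye fluorescence at 480/520 nm.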
TRPV1 agonist: agonists of human vanilloid receptor 1 (TRPV1) | actives 0.19% (n = 320,000) | TRPV1-expressing cells, Fluo-8 calcium influx, agonist mode | activation, % at 8.33 µM | Q8NER1 | AID 540275; in the data active = activation above about 80%; inconclusive = between about 30% and that limit; also: 0% is about no effect
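Cells expressing TRPV1 were dye-loaded with Fluo-8 and read kinetically: 10 s baseline, 3 min after compound (agonist portion), then 2 min after EC20 capsaicin (allosteric enhancer portion). Calcium-bound dye fluorescence at 480/520 nm.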
hERG WT inh: KCNH2 (human, wildtype) channel inhibition; Q12809; U2OS, BacMam KCNH2, thallium flux FluxOr; stronger effect = lower value; activity change, % at 1.84 µM; actives 0.37% (n = 340,000);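 active = maximum activity change below -70%; inconclusive = maximum activity change between -70% and -50%; inactive = maximum activity change above -50%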; also: % is scaled to controls: 0 for no effect and ±100 for the full control effect
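U2OS cells transduced with wild-type KCNH2 virus are loaded with FluxOr dye for 45 min, and thallium flux is measured in kinetic reads before and after stimulation buffer. Rate constants are normalized to DMSO controls.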
KCNH2 3.1 block: KCNH2 3.1 (human) potassium channel inhibition; U2OS KCNH2 3.1, thallium flux FluxOr; stronger effect = lower value; activity change, % (tested at about 1.8 µM); actives 0.95% (n = 340,000);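 active = maximum activity change below -70%; inconclusive = maximum activity change from -70% to -50%; inactive = maximum activity change above -50%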;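 also: thallium influx rate constant from kinetic fluorescence after stimulation buffer; % is scaled to controls: 0 for no effect and ±100 for the full control effect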
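Channel expression came from 3.1 mutant virus (1.77 x 10^8 /mL) applied to suspended U2OS cells for 4 h. Flux was tracked with FluxOr dye plus Red40 quencher, and kinetic rate constants normalized to controls.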
* hit, by the source's call; i = inactive; ? = inconclusive; / = no result shown.

SMILES	TRPV1 potentiator	TRPV1 agonist	hERG WT inh	KCNH2 3.1 block
Cc1cc(C)cc(NC(=O)N2CCC(c3nc4ccccc4o3)CC2)c1	-7	?	6	0
CCC(NC(=O)c1ccc2nc(Cc3ccc(OC)cc3)oc2c1)c1ccncc1 (stereo unspecified)	-13	26	12	-105*
OC(CNCC1(N2CCCCC2)CCCCC1)COc1ccc(Cl)cc1Cl (stereo unspecified)	-2	3	?	-86*
O=C(NC1CC1)C1=C[C@H](c2ccccc2)C[C@H](OCc2ccc(CO)cc2)O1	-2	-4	-11	-181*
CCc1c(C)sc(NC(=O)c2ccco2)c1C#N	-24	29	-10	-9
CC(=O)c1ccc(Nc2ncnc3c2oc2ccccc23)cc1	-11	88*	-5	-3
Cc1ccc(C(=O)N2CCN(CCNC(=O)C(=O)Nc3ccc(Cl)cc3)CC2)cc1	-5	2	9	-87*
O=C(Nc1ccc(S(=O)(=O)Nc2cnc3ccccc3n2)cc1)c1cccc(OC(F)F)c1	6	1	2	-5
O=C1NC(=O)C(Cc2ccc(Cl)cc2)(c2ccccc2)N1 (stereo unspecified)	/	/	5	14
Cc1ccc(NC(=O)c2ncn(CCCNCCCN(C)C)n2)cc1C	/	/	-10	10
O=C(c1cccs1)N1CCN(C(=O)c2cn(-c3ccccc3)nc2-c2ccccc2)CC1	/	/	-129*	-172*
Cc1ccccc1CNC(=O)C1CCCN(c2nnc(C)c3c(C)n(-c4ccccc4)nc23)C1 (stereo unspecified)	-33	?	16	-71*
CCCn1c(N)c(N(CCOC)C(=O)COC(=O)c2ccccc2NCCO)c(=O)[nH]c1=O	?	0	-6	-192*
CCOC(=O)C1(CCOc2ccccc2)CCN(C(=O)c2ccc(-n3cccn3)cc2)CC1	8	-9	?	-87*
Cc1ccc(S(=O)(=O)N2CCN(C(=O)CCc3c[nH]c4ccccc34)CC2)c(C)c1	4	4	9	-19
O=C(NCCc1nc2ccccc2[nH]1)/C(=C/c1ccc(F)cc1)NC(=O)c1ccco1	17	-1	-72*	0
COc1ccc(/C=C(\C#N)c2nc(-c3cc4c(ccc5ccccc54)oc3=O)cs2)cc1O	11	-3	/	/
CC(=O)Nc1ccccc1NS(=O)(=O)c1ccc(Cl)cc1	-4	-6	4	-9
S=C(NCc1ccncc1)Nc1ccc(Cl)cc1Cl	-20	80*	-4	6
CCn1c(=O)cc(SCC(=O)NCc2ccccn2)c2ccccc21	-6	-2	4	-184*
CCOC(=O)C1(CCOc2ccccc2)CCN(Cc2cccc(F)c2)CC1	-5	10	-30	?
O=C(Nc1nc2ccccc2[nH]1)c1cccc(S(=O)(=O)N2CCOCC2)c1	-26	80*	2	-5
O=C(NCCc1ccccc1)c1ccc(CS(=O)(=O)c2ccc(Cl)cc2)o1	-14	?	17	-12
Cc1ccc(CNCc2ccc3c(c2)OCO3)cc1	-9	5	-4	14
CCCC1NC(=O)c2cccnc2-n2c1nc1ccc(OC)cc1c2=O (stereo unspecified)	/	/	2	-5
SMILES	TRPV1 potentiator	TRPV1 agonist	hERG WT inh	KCNH2 3.1 block
Cc1noc(C)c1S(=O)(=O)N(C)C[C@H]1Oc2c(NC(=O)Nc3ccc(C(F)(F)F)cc3)cccc2C(=O)N([C@H](C)CO)C[C@@H]1C	/	/	-5	-13
COc1ccc(C2NC(=O)c3ccccc3O2)cc1 (stereo unspecified)	9	2	-17	5
COc1ccc(C(CNC(=O)c2ccc(S(=O)(=O)N3CC(C)CC(C)C3)cc2)N(C)C)cc1 (stereo unspecified)	/	/	-83*	-11
COc1cc(/C=C(\C#N)C(=O)Nc2cccc(C(=O)O)c2)ccc1OCc1ccc(Cl)cc1	-14	3	-92*	-12
CN1C(=O)/C(=C/c2cccc(Cl)c2)Sc2ccc(C(=O)NCc3cccnc3)cc21	82*	-10	15	-31
O=c1cc(-c2ccc(OCc3ccccc3)cc2)oc2cc(OCc3ccccc3)cc(OCc3ccccc3)c12	/	/	-7	-5
CC(C)Cn1cnc2c1c(=O)[nH]c(=O)n2Cc1ccccc1	7	0	-2	-82*
O=C(CCN1CCN(C/C=C/c2ccccc2)CC1)Nc1ccccc1F	-3	-3	-49	-102*
CCOC(=O)C1(CCOc2ccccc2)CCN(Cc2cc(OC)c3c(c2)OCO3)CC1	-4	-1	-32	-71*
COc1ccc(CN2CCCC(CO)(Cc3ccc(F)cc3F)C2)cc1 (stereo unspecified)	-7	4	32	-35
Cc1c(C2=CCN(S(=O)(=O)c3cccc(Cl)c3)CC2)c2ccccc2n1CC(=O)N1CCCC1	10	-3	/	/
CC(C)(C)CN1CCNC(=O)C1CC(=O)NCCc1cnn(-c2ccccc2)c1 (stereo unspecified)	5	0	-3	-17
CCOc1ccc(CCNC(=O)C2CCCN(S(=O)(=O)N3CC(C)CC(C)C3)C2)cc1OCC (stereo unspecified)	-18	10	-7	-2
FC(F)(F)c1ccc2c(c1)[nH]c(=S)n2C1CC1	18	-4	-162*	-201*
COc1ccc(/C=C(/NC(=O)c2cccs2)C(=O)Nc2ccc(C)cc2)cc1OC	15	-4	1	8
Cc1ccc(CNC(=O)C23CN(Cc4ccccc4)CC2C(c2cccc([N+](=O)[O-])c2)=NO3)cc1 (stereo unspecified)	22	5	-7	-72*
CCOC(=O)/C(=C/c1ccc(OC(F)F)cc1)C1=Nn2c(nnc2-c2ccc(Cl)cc2)SC1	/	/	?	-83*
COc1ccc(CN2CCC(C(=O)Nc3ccc(Oc4cccnc4)cc3)CC2)c(C)c1C	4	1	5	-74*
O=c1nc(-c2ccccc2Cl)c2cc(F)ccc2[nH]1	0	3	0	-79*
C[C@H]1CCCCO[C@H](CN(C)Cc2ccccc2)[C@@H](C)CN([C@@H](C)CO)C(=O)c2cc(NC(=O)CCC(F)(F)F)ccc2O1	/	/	-18	-6
CN(CCCNC(=O)c1cc2c(Cl)nc3ccccc3c2s1)Cc1ccccc1	-15	13	-307*	/
CCOc1ccc(NCC(=O)c2ccc(C)cc2)cc1	-15	5	10	14
COc1cccc(-c2c(C(=O)N/N=C/c3ccco3)nnn2-c2nonc2N)c1	6	-2	0	3
OCC[C@@H]1C[C@@H](O)[C@H](O)[C@]2(CCc3ccccc3CO2)O1	-9	3	4	39
COc1ccccc1CNC(=O)C1CCCN(c2cnccn2)C1 (stereo unspecified)	-10	17	1	5
CS(=O)(=O)c1ccc(Cl)c(NC(=O)CCN2C(=O)C3CC=CCC3C2=O)c1 (stereo unspecified)	4	1	0	-4
Cc1ccccc1NC(=O)Cc1nc(COC(=O)c2ncc(Cl)c(Cl)c2Cl)cs1	/	/	-2	26
